Assay outcomes from PubChem.
The list is not random: actives were taken first. Their share in the collection is about 2.5%.
ULK1 primary: ULK1 kinase inhibitors, primary screen, biochemical, AlphaScreen | Serine/threonine-protein kinase ULK1 (Homo sapiens), O75385 | AlphaScreen Atg13 phosphorylation by ULK1, luminescence | inhibition, % at 5.96 µM | 1.9% of 30,000 active | AID 1259251, 2017; in the data active = inhibition above about 43%;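 also: 0% = median of compound wells and 100% = no enzyme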
ASK1 primary: ASK1 kinase inhibitors, primary screen, biochemical, AlphaScreen; AID 1159602, 2016; 0.99% of 22,000 active; Mitogen-activated protein kinase kinase kinase 5 (Homo sapiens), Q99683; inhibition, % at 7.44 µM; AlphaScreen MKK6 phosphorylation by ASK1, luminescence; in the data active = inhibition above about 35%;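 also: 0% = median of compound wells and 100% = no enzyme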
Target sequence (Q99683 whole entry, looked up): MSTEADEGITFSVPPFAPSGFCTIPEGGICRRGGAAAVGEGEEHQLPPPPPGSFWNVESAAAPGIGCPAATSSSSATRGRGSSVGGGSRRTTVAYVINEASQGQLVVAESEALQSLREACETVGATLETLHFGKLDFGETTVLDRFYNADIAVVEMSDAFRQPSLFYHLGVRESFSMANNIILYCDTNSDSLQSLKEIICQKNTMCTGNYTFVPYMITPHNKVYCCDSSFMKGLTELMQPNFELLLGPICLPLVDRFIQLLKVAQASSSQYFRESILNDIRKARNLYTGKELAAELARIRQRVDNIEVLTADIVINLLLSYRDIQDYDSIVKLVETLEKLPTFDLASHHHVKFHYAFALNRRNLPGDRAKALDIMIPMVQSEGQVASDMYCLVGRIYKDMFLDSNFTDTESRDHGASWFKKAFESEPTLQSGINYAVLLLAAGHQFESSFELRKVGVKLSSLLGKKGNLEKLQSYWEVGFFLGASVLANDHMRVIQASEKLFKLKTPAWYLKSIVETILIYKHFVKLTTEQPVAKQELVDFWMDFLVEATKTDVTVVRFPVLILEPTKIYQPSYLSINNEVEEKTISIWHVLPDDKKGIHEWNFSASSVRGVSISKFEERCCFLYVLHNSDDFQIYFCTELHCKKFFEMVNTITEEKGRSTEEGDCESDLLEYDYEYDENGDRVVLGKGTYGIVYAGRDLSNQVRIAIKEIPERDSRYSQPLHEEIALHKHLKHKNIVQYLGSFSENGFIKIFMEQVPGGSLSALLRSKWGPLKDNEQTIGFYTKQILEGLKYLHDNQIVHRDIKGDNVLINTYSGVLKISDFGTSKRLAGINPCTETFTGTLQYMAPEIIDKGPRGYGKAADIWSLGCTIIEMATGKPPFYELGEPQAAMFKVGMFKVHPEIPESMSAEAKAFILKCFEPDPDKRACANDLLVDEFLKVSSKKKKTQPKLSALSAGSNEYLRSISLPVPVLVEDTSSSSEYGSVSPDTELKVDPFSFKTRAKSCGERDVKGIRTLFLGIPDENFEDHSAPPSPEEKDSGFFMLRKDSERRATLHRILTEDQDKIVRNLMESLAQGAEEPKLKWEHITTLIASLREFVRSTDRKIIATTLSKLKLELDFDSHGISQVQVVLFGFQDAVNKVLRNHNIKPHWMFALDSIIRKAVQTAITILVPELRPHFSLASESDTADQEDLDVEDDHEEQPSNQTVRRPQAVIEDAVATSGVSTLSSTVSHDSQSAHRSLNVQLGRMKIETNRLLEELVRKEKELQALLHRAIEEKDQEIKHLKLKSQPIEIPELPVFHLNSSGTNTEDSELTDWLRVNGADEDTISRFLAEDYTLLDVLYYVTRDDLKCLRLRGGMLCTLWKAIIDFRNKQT
* marks the source's active call; other numbers are inactive results; · = no result given.

SMILES | ULK1 primary | ASK1 primary
CC(C)NC(=O)c1cccc(NC(=O)Nc2ccc(-c3ncnc4[nH]ccc34)cc2)c1 | 47* | 15
c1cc(-c2ccc3cnc(Nc4ccc(-n5cnc(N6CCOCC6)n5)cc4)nc3c2)ccn1 | 12 | 5
COc1cc2nc(-c3cccc(OC(F)(F)F)c3)nc(Nc3ccc(OCCN4CCCCC4)cc3)c2cc1OC | -35 | -35
O=C(Nc1ccc(N2CCOCC2)cc1)c1ccnc(NCc2ccc3c(c2)OCO3)c1 | 45* | -19
CCN(CC)c1nc(Nc2ccc(N3CCOCC3)cc2)nc(Nc2ccc(N3CCOCC3)cc2)n1 | 11 | 7
Cc1ccccc1OCc1nc2ccc(-c3ccnc(N)n3)cc2[nH]1 | 43* | 8
NC(=O)c1ccccc1Nc1cc(NC(=O)Cc2ccc3c(c2)OCO3)ncc1C(F)(F)F | -23 | 19
COc1cc(Nc2cc(Nc3ccncc3)ncn2)cc(OC)c1OC | 62* | 17
c1cc(-c2cncc(N3CCOCC3)c2)nc(Nc2ccc3c(c2)OCCO3)n1 | 4 | 18
CNC(=O)c1ccccc1Nc1cc(Nc2ccc(F)cc2OC)ncc1C(F)(F)F | 87* | -1
O=C(NCc1cccc(C(F)(F)F)c1)c1ccc2nc(Nc3ccccn3)sc2c1 | -10 | 2
CC(C)n1cnc2c(Nc3ccccc3)nc(-c3ccc(C(N)=O)cc3)nc21 | 68* | 7
CCCCC(CC)COC(=O)CC(C(=O)OCC(CC)CCCC)S(=O)(=O)O (stereo unspecified) | 54* | ·
Cc1cnc(-c2ccc(C(=O)N3CCN(C)CC3)cc2)nc1Nc1ccc(N2CCOCC2)cc1 | -14 | -9
O=C1CCCN1CCCNc1nc(-c2csc3ccccc23)nc2c1ncn2-c1ccccc1 | -17 | -4
Cc1ccc(-c2ccc(Nc3ncc4ccc(-c5cnn(C)c5)c(Cl)c4n3)cc2)cn1 | 44* | 2
CCN(CC)c1nc(Nc2ccc(NC(C)=O)cc2)nc(N2CCN(c3ccccn3)CC2)n1 | -15 | 11
c1ccc(OCCNc2ccnc(NCc3cccnc3)n2)cc1 | 2 | 1
Cn1cc(-c2ccc3cnc(Nc4ccc(-n5cnc(-c6ccccn6)n5)cc4)nc3c2)cn1 | 17 | 8
O=C(NC1CC1)c1cccc(NS(=O)(=O)c2ccc(-c3ncnc4[nH]ccc34)cc2)c1 | 44* | 8
COc1cc(Nc2ncc(C)c(NCCOc3ccccc3)n2)cc(OC)c1OC | 63* | 5
N#Cc1cc(-c2ccnc(Nc3ccc(N4CCC(O)CC4)cc3)n2)cc(N2CCOCC2)c1 | -62 | 32
Cc1ncn(-c2ccc(Nc3nccc(Nc4ccccc4-c4ccn(C)n4)n3)cc2)n1 | -38 | -21
CNC(=O)c1ccccc1Nc1cc(Nc2ccc(N3CCC(N(C)C)C3)cc2OC)ncc1C#N (stereo unspecified) | 91* | 24
O=C1CCCN1CCCNc1nc(Nc2cccnc2)nc2nc[nH]c12 | 6 | -1
SMILES | ULK1 primary | ASK1 primary
CNC(=O)c1ccccc1Nc1cc(NC(=O)C(OC)c2ccccc2)ncc1C(F)(F)F (stereo unspecified) | -10 | -16
Cc1c(C)c2c(c(C)c1OC(=O)CCC(=O)O)CC[C@@](C)(CCC[C@H](C)CCC[C@H](C)CCCC(C)C)O2 | 73* | ·
CCCn1cc(NC(=O)c2cc(-c3ccccc3O)no2)cn1 | -5 | -6
O=C(Nc1ccc(F)c(F)c1N1CCC2(CC1)OCCO2)c1ccc(Br)o1 | 53* | -18
Cc1cc(Nc2ccccc2)nc(Nc2ccncn2)n1 | 0 | 7
Cn1cc(-c2ccc3cnc(Nc4ccc(C(=O)N5CCOCC5)cc4)nc3c2)cn1 | 73* | -3
CNC(=O)c1ccncc1Nc1cc(Nc2ccc3c(c2)CC(=O)N3)ncc1C(F)(F)F | 56* | 11
Fc1cc(N2CCOCC2)ccc1Nc1nccc(-c2cncc(N3CCOCC3)c2)n1 | 30 | 15
CC(=O)Nc1ccc(Nc2cc(N3CCC(N4CCOCC4)CC3)ncn2)cc1 | -11 | 11
CC(C)N(CCNc1nc(Nc2ccncc2)nc2c1ncn2C1CCCCC1)C(C)C | 3 | -6
CCN(CC)c1nc(Nc2ccccc2)nc(N2CCCC2CO)n1 (stereo unspecified) | -29 | -14
CNC(=O)c1ccccc1Nc1cc(NC(=O)Cc2ccccc2)ncc1C(F)(F)F | 58* | -9
Cc1cc(NCc2cccc(C(F)(F)F)c2)nc(Nc2ccc(C(F)(F)F)cc2)n1 | -23 | -9
COc1ccc2[nH]cc(-c3csc(N)n3)c2c1 | -15 | ·
COc1cc(Nc2cc(Nc3cccnc3)ncn2)cc(OC)c1OC | 16 | -6
NC(=O)c1ccc(Nc2nccc(-c3cccc(Nc4ccccc4)c3)n2)cc1Cl | -32 | 13
CN1C(=O)/C(=C2/SC(=S)N(c3cccc(O)c3)C2=O)c2ccccc21 | 28 | ·
CNS(=O)(=O)c1ccccc1Nc1cc(Nc2ccc(N3CCCC3=O)cc2)ncc1C(F)(F)F | 50* | -6
Cc1onc(-c2nc(Nc3ccc(-n4cnc(N5CCOCC5)n4)cc3)ncc2Cl)c1-c1cnn(C)c1 | -22 | 14
COc1cc2nc(Nc3nc4ccccc4n3C)nc(Nc3cc(OC)c(OC)c(OC)c3)c2cc1OC | 1 | 8
CC(C)N(CCNC(=O)c1ccnc(-c2ccc(N3CCOCC3)nc2)c1)C(C)C | 1 | 3
